Data taken from PubChem BioAssay (NCATS).
Results filed as inconclusive are left out. The source made the active and inactive calls. Unless noted, the call rests on the fitted dose curve; in most records, active means well fitted curve in the direction sought with a large enough effect; inconclusive means small, poorly fitted or top-dose-only effect, or another doubt; inactive means no such curve, though single readings can be large; an effect the other way counts as inactive or inconclusive.

Legend:
[1] = Cell Viability - BJ (AID 421; calls by dose curve;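 further: potency means the concentration at half of the fitted maximal effect; cells exposed to compound for 40 hours at 37 °C before readout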); conditions: BJ fibroblast viability, qHTS
How it was run: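 Luminescent ATP signal (CellTiter-Glo, 20 min at room temperature) served as the read-out of viable BJ cells after 40 hours of compound treatment. Responses were scaled between DMSO and 100 uM tamoxifen, and AC50 values were obtained by Hill modeling.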

[2] = Cell Viability - Jurkat (AID 426;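 active means dose-dependent loss of cell ATP signal giving a full or clear fitted curve, ranked by lower potency value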;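 further: potency means the concentration at half of the fitted maximal effect; cells exposed to compound for 40 hours at 37 °C before ATP read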); conditions: qHTS
How it was run: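 Seed 5000 Jurkat E6-1 cells/well; add compound; incubate 40 hr at 37 °C; add CellTiter-Glo; wait 20 min at room temperature; read luminescence. Fit concentration-response with Hill equation for AC50.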

[3] = Cell Viability - Hek293 (AID 427;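 active means compounds whose dose-response curve shows a full or clear partial loss of cell viability, called from curve shape rather than a numeric limit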;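 further: potency means the concentration at half of the fitted maximal effect; cells exposed to compound for 40 hours at 37 °C before reading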); conditions: qHTS
How it was run: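 Luminescent ATP read-out (CellTiter-Glo, 20 min RT) after 40 hr compound exposure at 37 °C in complete medium. Signal normalized to DMSO (basal) and 100 uM tamoxifen (100% inhibition); concentration-response fitted with the standard Hill equation to give AC50.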

[4] = Cell Viability - MRC5 (AID 434; calls by dose curve;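 further: potency means the concentration at half of the fitted maximal effect; cells exposed to compound for 40 hours at 37 °C; potency reflects cytotoxicity seen as loss of intracellular ATP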); conditions: MRC5 lung fibroblast viability, qHTS
How it was run: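 qHTS cytotoxicity in human lung fibroblast MRC5 cells; 40 hr treatment, 37 °C; cellular ATP by luciferase luminescence; DMSO = 0%, 100 uM tamoxifen = 100% inhibition; Hill-fit AC50.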

[5] = Cell Viability - SK-N-SH (AID 435; calls by dose curve;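 further: potency means the concentration at half of the fitted maximal effect; compound exposure lasted 40 h at 37 °C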); conditions: SK-N-SH neuroblastoma cell viability qHTS
How it was run: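 SK-N-SH neuroblastoma cells (1500/well) treated 40 h at 37 °C in complete medium; viability read as cellular ATP by CellTiter-Glo luminescence. Normalized to DMSO and 100 uM tamoxifen; AC50 from Hill fits of qHTS concentration-response.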

[6] = target: Mitogen-activated protein kinase 10 (Mus musculus) (UniProt Q61831); assay: JNK3 AlphaScreen Assay (AID 530; active means well fitted curve in either direction with a large enough effect, not every such curve was filed as active;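 further: kinase came from lysate of stimulated human HepG2 cells; signal reports phosphorylation of biotinylated GST-cJun 1-79 at Ser73 with 10 µM ATP; on the % scale 0 is the no-effect control and ±100 the full control effect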)
How it was run: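 Room-temperature AlphaScreen kinase assay; pre-activated HepG2 lysate as JNK3 source, biotin-GST-cJun(1-79) substrate, 10 uM ATP, compound 15 min preincubation.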

[7] = Cell Viability - N2a (AID 540); conditions: N2a mouse neuroblastoma cell viability; activity change, negative = cytotoxicity: at 92.2 µM (top of the series);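 further: cells exposed to compound for 40 h at 37 °C; plate controls were DMSO alone for no effect and tamoxifen control for full effect; nearly all actives have a fitted effect of over 45% in size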
How it was run: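 First, 1500 N2a cells per well incubate 5 hr at 37 °C; next, compounds are added and incubated 40 hr at 37 °C; finally CellTiter-Glo is added and luminescence read after 20 min, with AC50 derived by Hill modeling.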

[8] = Cell Viability - NIH 3T3 (AID 541); conditions: NIH 3T3 cell viability, qHTS; activity change, negative = cytotoxicity: at 92.2 µM (top of the series);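 further: plate controls were DMSO alone for no effect and tamoxifen positive control for full effect; nearly all actives have a fitted effect of over 25% in size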
How it was run: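 AC50 values reflect concentration-dependent loss of intracellular ATP in NIH 3T3 cells after 40 hr treatment in complete culture medium, quantified by luciferase-based luminescence.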

[9] = Cell Viability - H-4-II-E (AID 543); further: on the % scale 0 is the no-effect control and ±100 the full control effect; nearly all actives have a fitted effect of over 35% in size
How it was run: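 Here, cytotoxicity is measured in the rat hepatoma line H-4-II-E as loss of intracellular ATP after 40 hr compound treatment, detected by luciferase luminescence.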

[10] = Cell Viability - SH-SY5Y (AID 544); further: nearly all actives have a fitted effect of over 55% in size
How it was run: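 Cytotoxicity is scored as a concentration-dependent fall in intracellular ATP in human SH-SY5Y cells treated 40 hr in complete culture medium. Potency is expressed as AC50 from a Hill equation fit.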

[11] = Cell Viability - Mesenchymal (AID 546); conditions: mesenchymal cells viability, qHTS; activity change, negative = cytotoxicity: at 91.7 µM (top of the series);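 further: cells exposed to compound for 40 hours before reading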
How it was run: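 AC50 values reflect the drop in intracellular ATP in a human kidney mesenchymal line derived from normal glomeruli. Treatment lasts 40 hr at 37 °C in complete medium, and the signal comes from CellTiter-Glo luminescence.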

[12] = Cellular Toxicity (caspase-3) Jurkat (AID 655); conditions: Jurkat caspase-3 activation, luminescence, DMSO = 0%, tamoxifen = 100%; at 92.2 µM (top of the series);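 further: cells exposed to compound for 16 h at 37 °C before reading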
How it was run: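 Jurkat cells (5000/well) in complete medium exposed 16 h at 37 C; caspase-3/7 activity read by Caspase-Glo luminescence after 20 min at room temperature. Normalized to DMSO and 100 uM tamoxifen; AC50 from Hill fits.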

[13] = Cellular Toxicity (caspase-3) HUV-EC-C (AID 656)
How it was run: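 HUV-EC-C cells (1000/well) in complete medium, compound-treated 16 h at 37 °C; caspase-3/7 activity read by Caspase-Glo 3/7 luminescence. Normalized to DMSO (basal) and 100 uM tamoxifen (100%); AC50 from Hill-equation concentration-response fits.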

[14] = Cellular Toxicity (caspase-3) SHSY5Y (AID 657)
How it was run: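 SH-SY5Y human neuroblastoma cells, 1500/well, exposed to compound for 16 hours at 37 °C in complete medium. Caspase-3/7 activity read by Caspase-Glo luminescence after 1 hr at room temperature, normalized to DMSO and 10 uM staurosporine; AC50 from Hill fit.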

[15] = Cellular Toxicity (caspase-3) BJ (AID 658);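 further: 0% = DMSO basal and 100% = 10 µM staurosporine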
How it was run: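 Readout: Caspase-Glo 3/7 luminescence increase in BJ cells after 16 hr treatment at 37 °C. Staurosporine and tamoxifen served as positive controls; AC50 values came from Hill modelling of data normalized to DMSO and 10 uM staurosporine.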

[16] = Cellular Toxicity (caspase-3) MRC-5 (AID 659);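 further: 0% = DMSO basal and 100% = 10 µM staurosporine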
How it was run: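 Concentration-dependent caspase 3/7 activation is measured in human normal lung fibroblasts (MRC-5) following 16-hour treatment. AC50 values come from standard Hill-equation modeling of luminescence normalized to DMSO and 10 uM staurosporine.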

[17] = Cellular Toxicity (caspase-3) Mesangial (AID 660);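 further: cells exposed to compound for 16 h before the caspase read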
How it was run: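 Concentration-response qHTS: compound-induced rise in caspase 3/7 luminescence in human mesangial cells after 16 h, normalized to DMSO and 100 uM tamoxifen controls.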

[18] = Cellular Toxicity (caspase-3) H-4-II-E (AID 663); conditions: Potency: caspase-3 activation;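 further: cells exposed to compound for 16 hr before readout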
How it was run: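 Apoptosis induction is scored as increased luminescence from caspase 3/7 substrate cleavage in rat hepatoma H-4-II-E cells exposed to compound for 16 hr. Activity is scaled between DMSO and 100 uM tamoxifen.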

[19] = Cellular Toxicity (caspase-3) Hek293 (AID 664);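 further: cells exposed to compound for 16 h at 37 °C before readout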
How it was run: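 Activation of caspase-3/7 is measured as increased luminescence from cleaved peptide-aminoluciferin substrate in HEK293 cells treated 16 hours at 37 °C. AC50 values come from Hill-equation fits of concentration-response data.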

[20] = Cellular Toxicity (caspase-3) N2a (AID 665);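 further: compound exposure lasted 16 h at 37 °C before readout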
How it was run: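 Plated mouse neuroblastoma N2a cells received titrated compounds for 16 h in complete medium. Caspase activity was then detected with a peptide-aminoluciferin luminescent reagent.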

[21] = Cellular Toxicity (caspase-3) NIH 3T3 (AID 666);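 further: caspase signal read after 16 h compound exposure; 0% = DMSO basal and 100% = 100 µM tamoxifen stimulation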
How it was run: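 Concentration-response qHTS in NIH 3T3 mouse fibroblasts scores caspase-3/7 activation as rising luminescence after 16 hr compound exposure. Signals are scaled between DMSO-only and 100 uM tamoxifen.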

[22] = Cellular Toxicity (caspase-3) Renal Proximal Tubule (AID 667);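 further: cells exposed to compound for 16 hours at 37 °C before detection; 0% = DMSO basal and 100% = 10 µM staurosporine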
How it was run: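 Freshly isolated primary rat kidney proximal tubule cells, 1000/well, treated 16 hr at 37 °C, then Caspase-Glo 3/7 luminescence after 1 hr. Normalized to DMSO and 10 uM staurosporine; AC50 from Hill fit.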

[23] = Cell Viability - LYMP2-001 (AID 921);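 further: 0% = DMSO only and full inhibition = tetraoctylammonium bromide control wells; nearly all actives have a fitted effect of over 70% in size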
How it was run: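 Human lymphoblastoid LYMP2-001 cells, 2500 per well, in complete medium, treated 24 h at 37 C. Viability from cellular ATP by CellTiter-Glo luminescence; AC50 from Hill-equation fits of qHTS concentration-response.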

[24] = MultiTox-Fluor Cytotoxicity Assay - LYMP1-001 - Dead Cells (AID 946);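 further: 0% = DMSO and 100% = tetraoctylammonium bromide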
How it was run: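 AC50 from Hill fit of concentration-response; data normalized to DMSO (basal) and 15 uM tetraoctylammonium bromide (100%). LYMP1-001 lymphoblastoid cells, 2500/well, 16 hr compound at 37 C; dead-cell protease fluorescence, Ex/Em 485/520.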

[25] = MultiTox-Fluor Cytotoxicity Assay - LYMP1-001 - Live Cells (AID 947);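 further: 0% = DMSO only and full inhibition = tetraoctylammonium bromide control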
[26] = Cell Viability - LYMP1-002 - Assay at 16 hr (AID 948);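 further: 0% = DMSO alone and full effect = 92 µM tetraoctylammonium bromide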
How it was run: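 LYMP1-002 human lymphoblastoid cells, 2500/well, were treated with compounds for 16 hr at 37 C in complete medium. Viability was read as intracellular ATP by CellTiter-Glo luminescence, and AC50 was derived from a Hill fit to concentration-response data.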

[27] = MultiTox-Fluor Cytotoxicity Assay - LYMP1-002 - Live Cells (AID 955); further: on the % scale 0 is the no-effect control and ±100 the full control effect
How it was run: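 Cytotoxicity in the human lymphoblastoid line LYMP1-002 is measured as loss of live-cell protease activity after 16 h treatment in complete culture medium. AC50 is derived from Hill-equation fits of qHTS concentration-response data.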

[28] = MultiTox-Fluor Cytotoxicity Assay - LYMP1-003 - Dead Cells (AID 961);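 further: 0% = DMSO and 100% = tetraoctylammonium bromide; nearly all actives have a fitted effect of over 70% in size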
How it was run: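 Human lymphoblastoid LYMP1-003 cells (2500/well) were treated with compounds for 16 hr at 37 C in complete medium. Dead-cell protease release was read by bis-AAF-R110 fluorescence (Ex/Em 485/520). AC50 came from Hill fits, normalized to DMSO and 15 uM tetraoctylammonium bromide.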

[29] = MultiTox-Fluor Cytotoxicity Assay - LYMP1-003 - Live Cells (AID 962);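 further: 0% = DMSO only and full loss = 92 µM tetraoctylammonium bromide; cytotoxic hits lower the live-cell protease signal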
How it was run: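 Cells plated at 2500 per well and incubated 5 hr; compounds added and incubated 16 hr at 37 C; MultiTox-Fluor reagent added for 60 min at room temperature; fluorescence of liberated AFC measured at 405/510 nm.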

[30] = Cell Viability - LYMP1-003 - Assay at 24 hr (AID 963);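 further: plate controls were DMSO only for no effect and tetraoctylammonium bromide positive control for full effect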
How it was run: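 Acute toxicity in LYMP1-003 lymphoblastoid cells: 24 hr compound treatment at 37 C, ATP measured with CellTiter-Glo after 30 min at room temperature. AC50 derived by fitting the Hill equation to qHTS titrations.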

[31] = Cell Viability - LYMP1-003 - Assay at 40 hr (AID 964); further: on the % scale 0 is the no-effect control and ±100 the full control effect; nearly all actives have a fitted effect of over 60% in size
How it was run: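 This qHTS cytotoxicity screen treats human lymphoblastoid cells (LYMP1-003) with compounds for 40 hr and quantifies cellular ATP via luciferase luminescence.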

[32] = Cell Viability - LYMP2-004 (AID 966);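 further: plate controls were DMSO only for no effect and tetraoctylammonium bromide control for full effect; nearly all actives have a fitted effect of over 65% in size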
How it was run: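 Acute toxicity is scored as a concentration-dependent drop in intracellular ATP, quantified by luciferase luminescence, in human lymphoblastoid cells exposed to compound for 24 hr. AC50 derives from Hill-equation modelling.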

[33] = Cell Viability - LYMP2-005 (AID 967);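 further: plate controls were DMSO only for no effect and 92 µM tetraoctylammonium bromide control for full effect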
How it was run: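 Human lymphoblastoid LYMP2-005 cells, 2,500 per well in complete medium, rested 5 h at 37C then compound-treated 24 h at 37C. Intracellular ATP read by CellTiter-Glo luminescence after 30 min at room temperature; AC50 from Hill-equation fits of concentration-response data.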

[34] = Cell Viability - LYMP2-009 (AID 968);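 further: 0% = DMSO alone and the full-kill end = tetraoctylammonium bromide at 92 µM; nearly all actives have a fitted effect of over 55% in size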
[35] = Cell Viability - LYMP2-011 (AID 969);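 further: 0% = DMSO only and full inhibition = 92 µM tetraoctylammonium bromide; nearly all actives have a fitted effect of over 60% in size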
How it was run: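 Acute toxicity is scored as a concentration-dependent drop in intracellular ATP of a human lymphoblastoid line after 24 hr treatment. Values are AC50s modeled with the Hill equation.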

[36] = Cell Viability - LYMP2-013 (AID 970);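 further: 0% = DMSO only and full inhibition = tetraoctylammonium bromide control; nearly all actives have a fitted effect of over 55% in size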
How it was run: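 Acute toxicity was measured in human lymphoblastoid cells (2500/well) exposed to compound titrations for 24 hr, with ATP luminescence (CellTiter-Glo) as read-out and AC50 fitted by Hill equation.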

C[C@H](CCC(=O)O)[C@H]1CC[C@H]2[C@@H]3CC[C@@H]4C[C@H](O)CC[C@]4(C)[C@H]3CC[C@]12C
inactive: Potency [1] > 92 µM | Potency [2] > 92 µM | Potency [3] > 92 µM | Potency [4] > 92 µM | Potency [5] > 92 µM | Potency [6] | activity change, negative = cytotoxicity [7] 2.31% | Potency [8] | Potency [9] | Potency [10] | activity change, negative = cytotoxicity [11] 15.4% | caspase-3 activation [12] -0.354% | outcome [13] | outcome [14] | outcome [15] | outcome [16] | outcome [17] | Potency [18] | outcome [19] | outcome [20] | outcome [21] | outcome [22] | Potency [23] | Potency [24] | Potency [25] | Potency [26] | Potency [27] | Potency [28] | Potency [29] | Potency [30] | Potency [31] | Potency [32] | Potency [33] | Potency [34] | Potency [35] | Potency [36]
